Assay results published in PubChem BioAssay (EPA / NIEHS).
Active and inactive are the calls of the source. The calls were made as follows: active = hit-call score of the fitted dose curve at least 0.9, where 1 is the maximum; inactive = score below 0.9.

Legend:
[1] = target: CCAAT/enhancer-binding protein beta (Homo sapiens) (UniProt P17676); test: ATG_C_EBP_CIS: Attagene CIS-FACTORIAL HepG2 Assay for human CCAAT/Enhancer Binding Protein (C/EBP) beta (AID 2282927); settings: HepG2 Attagene cis-factorial transcription factor reporter; actives raise or lower the signal
Sequence of CCAAT/enhancer-binding protein beta (Homo sapiens) (P17676 whole entry, looked up): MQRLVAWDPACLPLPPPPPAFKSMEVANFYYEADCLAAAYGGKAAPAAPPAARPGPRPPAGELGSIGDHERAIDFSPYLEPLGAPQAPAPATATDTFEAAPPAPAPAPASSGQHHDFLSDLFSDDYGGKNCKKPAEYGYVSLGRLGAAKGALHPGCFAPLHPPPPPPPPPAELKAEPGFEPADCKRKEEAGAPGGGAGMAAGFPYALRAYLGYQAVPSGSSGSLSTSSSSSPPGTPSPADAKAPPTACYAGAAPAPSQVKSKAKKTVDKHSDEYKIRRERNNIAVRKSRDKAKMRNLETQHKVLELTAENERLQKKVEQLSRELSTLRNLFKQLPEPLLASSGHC
In short: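 Endogenous transcription factor activity in human liver HepG2 cells is inferred from induction of a CEBPB-linked reporter mRNA. Exposure lasts 24 h; activity is fitted in both directions relative to DMSO.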

[2] = ATG_CMV_CIS: Attagene CIS-FACTORIAL HepG2 Assay for human CMV (Internal Marker) (AID 2282928); settings: HepG2 CMV promoter reporter, transcription factor profiling; actives raise or lower the signal;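 also: endpoint acts as a background internal control marker rather than a target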
In short: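 Fluorescence intensity of RT-PCR-derived reporter fragments, resolved by capillary electrophoresis, gives the signal. HepG2 liver cells bearing transfected cis-element reporters were treated 24 h; activity in either direction was fit relative to DMSO-treated controls.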

[3] = ATG_DR4_LXR_CIS: Attagene CIS-FACTORIAL HepG2 Assay for human Liver X Receptor (LXR), DR4 submotif (AID 2282929); settings: HepG2 Attagene DR4 cis-reporter, mRNA transcription; actives raise or lower the signal
In short: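 Readout: reporter transcript fluorescence after RT-PCR and capillary electrophoresis, fitted bidirectionally against DMSO controls. Human HepG2 liver cells carried transiently transfected multiplexed reporter constructs; endogenous transcription factor activity measured 24 h post-dosing.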

[4] = target: Aryl hydrocarbon receptor (Homo sapiens) (UniProt P35869); test: ATG_Ahr_CIS: Attagene CIS-FACTORIAL HepG2 Assay for human Aryl Hydrocarbon Receptor (Ahr) (AID 2282930); settings: HepG2 AhR cis-factorial reporter transcription; actives raise or lower the signal
Sequence of Aryl hydrocarbon receptor (Homo sapiens) (P35869 whole entry, looked up): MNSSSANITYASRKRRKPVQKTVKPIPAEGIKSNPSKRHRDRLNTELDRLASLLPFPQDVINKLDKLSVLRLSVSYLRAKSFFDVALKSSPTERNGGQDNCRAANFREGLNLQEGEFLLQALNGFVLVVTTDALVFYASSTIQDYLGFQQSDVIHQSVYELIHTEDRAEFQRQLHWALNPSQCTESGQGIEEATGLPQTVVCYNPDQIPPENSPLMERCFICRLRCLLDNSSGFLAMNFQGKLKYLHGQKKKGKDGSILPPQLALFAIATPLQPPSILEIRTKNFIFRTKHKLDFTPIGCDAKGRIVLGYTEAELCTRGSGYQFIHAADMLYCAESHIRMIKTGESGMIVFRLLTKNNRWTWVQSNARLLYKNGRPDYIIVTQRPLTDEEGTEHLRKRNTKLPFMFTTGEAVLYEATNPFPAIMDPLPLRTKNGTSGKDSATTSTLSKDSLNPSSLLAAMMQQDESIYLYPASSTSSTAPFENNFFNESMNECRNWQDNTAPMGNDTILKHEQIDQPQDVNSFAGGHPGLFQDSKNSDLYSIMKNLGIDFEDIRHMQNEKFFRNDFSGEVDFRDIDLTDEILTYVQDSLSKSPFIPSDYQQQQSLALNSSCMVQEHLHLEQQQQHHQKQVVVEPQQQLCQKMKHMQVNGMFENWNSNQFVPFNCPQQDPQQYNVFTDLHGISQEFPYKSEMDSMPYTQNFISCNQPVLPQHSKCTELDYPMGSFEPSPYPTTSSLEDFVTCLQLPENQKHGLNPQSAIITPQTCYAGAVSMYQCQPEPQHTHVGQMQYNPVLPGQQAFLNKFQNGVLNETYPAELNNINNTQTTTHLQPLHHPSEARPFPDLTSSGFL
In short: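 Transient MRTU transfection of HepG2 → 24 h compound exposure → total RNA, oligo(dT) RT → PCR, 6-FAM extension, HpaI cut → CE fluorescence. DMSO = baseline; bidirectional curve fit.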

[5] = ATG_AP_1_CIS: Attagene CIS-FACTORIAL HepG2 Assay for human Activator Protein 1 (AP-1) (AID 2282931); settings: HepG2 Attagene cis-factorial AP-1 reporter mRNA; actives raise or lower the signal
In short: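 Reporter transcripts were measured 24 h after dosing by RT-PCR and capillary electrophoresis of fluorescent fragments. Cells: HepG2 carrying transfected cis-regulated reporter constructs reading endogenous factor activity. Gain or loss fitted against DMSO.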

[6] = ATG_AP_2_CIS: Attagene CIS-FACTORIAL HepG2 Assay for human Activator Protein 2 (AP-2) (AID 2282932); settings: HepG2 AP-2 cis-reporter, Attagene transcription factor profiling; actives raise or lower the signal
In short: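 Endogenous transcription factor activity is reported through transfected multiplex reporter constructs in HepG2, after 24 h of compound exposure. Transcripts were quantified by RT-PCR and capillary electrophoresis of fluorescent fragments. Bidirectional fit against DMSO.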

[7] = ATG_BRE_CIS: Attagene CIS-FACTORIAL HepG2 Assay for human Bone Morphogenetic Protein (BMP) Response Element (BRE) (AID 2282933); settings: HepG2 BMP response element reporter, Attagene transcription factor profiling; actives raise or lower the signal
In short: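 Endogenous transcription factor activity read in transiently transfected HepG2 cells after 24 h chemical exposure. Bidirectional curve fitting against DMSO; readout is reporter transcript level by RT-PCR with capillary electrophoresis of labelled products.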

[8] = target: Retinoic acid receptor alpha (Homo sapiens) (UniProt P10276); test: ATG_DR5_RAR_CIS: Attagene CIS-FACTORIAL HepG2 Assay for human Retinoic Acid Receptor Alpha (RARE), DR5 submotif (AID 2282934); settings: HepG2 Attagene cis-factorial RARE DR5 reporter, mRNA; actives raise or lower the signal;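 as to AC50: reporter responds to endogenous RAR alpha beta and gamma in HepG2 not RARA alone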
Sequence of Retinoic acid receptor alpha (Homo sapiens) (P10276 whole entry, looked up): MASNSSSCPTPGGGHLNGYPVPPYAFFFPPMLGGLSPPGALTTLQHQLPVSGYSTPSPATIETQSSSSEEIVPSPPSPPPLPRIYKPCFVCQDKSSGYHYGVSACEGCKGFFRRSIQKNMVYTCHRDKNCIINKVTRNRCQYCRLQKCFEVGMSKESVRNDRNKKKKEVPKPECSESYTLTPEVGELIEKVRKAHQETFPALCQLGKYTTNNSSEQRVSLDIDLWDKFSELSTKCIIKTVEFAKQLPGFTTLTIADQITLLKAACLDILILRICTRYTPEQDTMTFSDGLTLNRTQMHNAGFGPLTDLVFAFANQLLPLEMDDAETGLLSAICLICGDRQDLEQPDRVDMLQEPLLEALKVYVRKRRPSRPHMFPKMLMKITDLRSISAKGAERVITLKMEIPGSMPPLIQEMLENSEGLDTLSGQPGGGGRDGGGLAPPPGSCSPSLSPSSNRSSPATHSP
In short: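 Transient MRTU transfection of HepG2; 24 h compound treatment; TriZol RNA, oligo(dT) RT, PCR, FAM labelling, capillary electrophoresis. Bidirectional fit vs DMSO. Endogenous TF activity at DR5 RARE.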

[9] = target: Transcription factor E2F1 (Homo sapiens) (UniProt Q01094); test: ATG_E2F_CIS: Attagene CIS-FACTORIAL HepG2 Assay for human E2F Transcription Factor 1 (AID 2282935); settings: HepG2 Attagene cis-reporter, E2F reporter RNA transcripts; actives raise or lower the signal
Sequence of Transcription factor E2F1 (Homo sapiens) (Q01094 whole entry, looked up): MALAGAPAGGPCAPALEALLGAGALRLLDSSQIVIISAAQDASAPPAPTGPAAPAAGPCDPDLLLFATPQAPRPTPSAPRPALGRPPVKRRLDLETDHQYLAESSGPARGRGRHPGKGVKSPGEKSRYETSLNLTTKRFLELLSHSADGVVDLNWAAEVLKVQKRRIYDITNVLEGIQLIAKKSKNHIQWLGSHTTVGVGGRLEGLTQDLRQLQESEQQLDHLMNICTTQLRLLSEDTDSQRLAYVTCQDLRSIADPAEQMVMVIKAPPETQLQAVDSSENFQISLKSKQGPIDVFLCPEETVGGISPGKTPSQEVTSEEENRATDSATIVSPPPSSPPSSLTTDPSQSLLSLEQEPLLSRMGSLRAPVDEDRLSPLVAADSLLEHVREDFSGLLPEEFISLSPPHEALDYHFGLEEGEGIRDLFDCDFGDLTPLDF
In short: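 Gain or loss of reporter transcript, fitted against DMSO, reflects E2F1-driven transcription. Transiently transfected HepG2 dosed 24 h before RNA isolation. Quantified by fluorescent RT-PCR products separated by capillary electrophoresis.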

[10] = ATG_E_Box_CIS: Attagene CIS-FACTORIAL HepG2 Assay for human Enhancer Box (E-box) (AID 2282936); settings: HepG2 E-box cis-reporter transcription, actives raise or lower the signal
In short: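 E-box-driven reporter transcripts measured in transiently transfected HepG2 after 24 h exposure: RNA reverse-transcribed, PCR-amplified, fluorescently labelled, digested and resolved by capillary electrophoresis. Gain or loss relative to DMSO.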

[11] = ATG_M_61_CIS: Attagene CIS-FACTORIAL HepG2 Assay for M61 Transcription Factor (Internal Marker) (AID 2282937); settings: HepG2 Attagene CIS-FACTORIAL M61 internal marker reporter; actives raise or lower the signal
In short: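 Readout: fluorescent reporter mRNA fragments resolved by capillary electrophoresis after RT-PCR. Transiently transfected human HepG2 cells carried MRTU constructs reporting endogenous TF activity; 24 h chemical exposure; gain or loss of signal fitted relative to DMSO.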

[12] = ATG_EGR_CIS: Attagene CIS-FACTORIAL HepG2 Assay for human Early Growth Response 1 (EGR1) (AID 2282938); settings: HepG2 Attagene CIS-FACTORIAL EGR reporter mRNA; actives raise or lower the signal
In short: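 Read-out: fluorescent reporter-mRNA fragments resolved by capillary electrophoresis after RT-PCR, 24 h post-dose in transiently transfected HepG2. Endogenous transcription-factor activity reported via cis-element-regulated reporter units; gain or loss fitted relative to DMSO.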

[13] = ATG_M_19_CIS: Attagene CIS-FACTORIAL HepG2 Assay for M19 Transcription Factor (Internal Marker) (AID 2282939); settings: HepG2 Attagene CIS-FACTORIAL M19 internal marker reporter; actives raise or lower the signal
In short: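 Internal marker readout, fitted in both directions against DMSO, from HepG2 cells carrying transfected cis-element reporter constructs; RT-PCR and capillary electrophoresis of reporter mRNA after 24 h exposure.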

Measured: AC50

O=C(O)c1cc(I)cc(I)c1I
active: [4] 40.8 µM
inactive: all other assays above

c1ccc(-c2cccc(-c3ccccc3)c2)cc1
active: [3] 27.4 µM | [4] 21.9 µM
inactive: all other assays above

C=CC(=O)OCC(COC(=O)C=C)(COC(=O)C=C)COC(=O)C=C
active: [2] 8.92 µM | [3] 3.12 µM | [5] 33.4 µM | [10] 7.14 µM | [12] 8.31 µM
not listed: [6] | [13]
inactive: all other assays above

CC(C)[N+](=O)[O-]
not listed: [7] | [13]
inactive: all other assays above

CC(=O)C(F)(F)C(F)(F)F
not listed: [9]
inactive: all other assays above

CCCCCCCCCCBr
not listed: [2] | [12]
inactive: all other assays above

COC(=O)Nc1cccc(OC(=O)Nc2cccc(C)c2)c1
inactive: all assays above

O=C(O)COc1ccc(Cl)cc1
not listed: [13]
inactive: all other assays above

Clc1cnc(Oc2ccc(Oc3ncc(Cl)cc3Cl)cc2)c(Cl)c1
active: [4] 5.93 µM
not listed: [6] | [10]
inactive: all other assays above

CC(=Cc1ccccc1)[N+](=O)[O-]
active: [2] 19.3 µM | [3] 5.88 µM | [5] 19.9 µM | [6] 16.6 µM | [9] 13.5 µM
not listed: [10]
inactive: all other assays above

OCCCCO
not listed: [5] | [13]
inactive: all other assays above

Nc1ccc(-c2ccccc2)cc1
inactive: all assays above

O=C/C(Cl)=C(/Cl)C(=O)O
active: [2] 94.3 µM | [3] 70.7 µM | [6] 61.5 µM | [10] 100 µM | [12] 145 µM
not listed: [5]
inactive: all other assays above

C=CC(F)(C(F)(F)F)C(F)(F)C(F)(F)F (stereo not drawn)
not listed: [5]
inactive: all other assays above

OC(c1ccc(Cl)cc1)(c1ccc(Cl)cc1)c1cccnc1
active: [1] 11.1 µM | [3] 11.1 µM
not listed: [6] | [7]
inactive: all other assays above

CCCCOC(=O)COC(=O)c1ccccc1C(=O)OCCCC
inactive: all assays above

[Cl][Sn]([c]1ccccc1)([c]1ccccc1)[c]1ccccc1
active: [3] 0.67 µM | [4] 1.09 µM | [6] 0.503 µM | [8] 0.227 µM | [10] 0.252 µM
not listed: [7] | [12]
inactive: all other assays above

CC(C)(C)c1cc([N+](=O)[O-])cc(C(C)(C)C)c1O
active: [2] 1.77 µM | [5] 0.948 µM | [6] 16.3 µM | [7] 2.01 µM | [8] 2.85 µM
not listed: [9] | [13]
inactive: all other assays above
